# Screening data from PubChem BioAssay.
# esBAF inh = Bmi1 luciferase reporter increase in mESCs, primary screen, esBAF inhibitor project, mouse ES cells, Bmi1 luciferase knock-in, single point | 24 h; 100% = twice the neutral-well signal | reporter increase, % at 12.5 µM | 350,000 compounds, 2% hits | AID 602393, 2012; in the data active means activation above about 40%;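 further: 0% = median of the plate's neutral control wells and 100% = double that signal; a rise in the Bmi1 reporter signal indicates esBAF inhibition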
# N-glyco inh = increase of ERlucT glycosylation luciferase signal, primary screen, N-linked glycosylation inhibitor project, D54 ERlucT cells, luminescence, set 2 | 360,000 compounds, 0.23% hits | AID 588692, 2011 | reporter increase, % at 12.5 µM | D54 ERlucT glycosylation luciferase reporter, 24 h; percent of 100 nM tunicamycin response;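 active means mean luciferase reporter signal, scaled so untreated is 0 and the glycosylation-blocking control 100, at or above a set limit in every replicate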;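 further: luciferase carries N-glycosylation sites so blocking glycosylation raises the light; 0% = median of neutral control wells and 100% = median of 100 nM tunicamycin wells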
# Vif inh = HIV Vif self-association inhibitors, primary screen, imaging, HEK293T, single point | AID 602346, 2012 | inhibition, % at 7.49 µM | HEK293T cells, Vif self-association by quenched fluorescence, 24 h | 340,000 compounds, 0.35% hits; in the data active means inhibition above about 50%, passing the limit was not always enough
# MITF act = activators of MITF-driven TRPM1 promoter reporter, primary screen, cell-based, SK-MEL-5, luciferase, single point; activation, % at 12.5 µM; SK-MEL-5 TRPM1-promoter luciferase, 24 h; % of positive control, neutral wells = 0; 300,000 compounds, 0.75% hits;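 active means mean activation of at least 80% with every replicate also reaching 80%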;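 further: 0% = neutral control wells and 100% = parthenolide positive control wells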
# PvdQ inh = P. aeruginosa PvdQ acylase inhibitors, primary screen, biochemical, fluorescence, plate reader and imaging, single point. PvdQ acylase [Pseudomonas aeruginosa LESB58]. purified PvdQ acylase. inhibition, % at 10 µM. 340,000 compounds, 0.063% hits; in the data active means inhibition above about 30%, passing the limit was not always enough;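 further: 0% = vehicle neutral wells and 100% = reference inhibitor wells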
# Wnt act = Wnt/beta-catenin pathway activators, primary screen, cell-based, plate reader, single point. Wnt/beta-catenin reporter cell assay, activator. activation, % at 9.35 µM. 300,000 compounds, 1.2% hits; in the data active means activation above about 30%, passing the limit was not always enough;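 further: 0% = neutral control wells and 100% = positive control wells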
# * marks the source's active call; other numbers are inactive results; · = not tested or not shown. A selection: hits, their analogues and other compounds. The true share with any hit is near 2.9%.
SMILES,esBAF inh,N-glyco inh,Vif inh,MITF act,PvdQ inh,Wnt act
COc1ccc(C(=O)/C=C\c2ccc(NC(=O)c3cccs3)cc2)cc1,9,48*,3,-5,-9,·
COc1ccc(C(=O)Nc2cc(OC)c(NC(=O)Nc3ccccc3)cc2OC)cc1,-3,-2,73*,·,·,0
CCOC(=O)c1c(C)[nH]c(N=Nc2ccccc2Cl)c1C,64*,-10,-5,65,-5,46*
CCc1ccc(NC(=O)NC2CCCCCCC2)cc1,58*,-7,-9,95*,-12,19
C[C@H]1CN([C@@H](C)CO)C(=O)Cc2cc(NC(=O)CCCCCC(=O)Nc3ccccc3N)ccc2O[C@@H]1CN(C)S(=O)(=O)c1ccc(F)cc1,6,·,·,·,·,·
COc1ccc(S(=O)(=O)Nc2ccc3c(c2)CC(=O)N([C@H](C)CO)C[C@@H](C)[C@@H](CN(C)C)O3)cc1,0,·,·,·,·,·
CCCc1cc(=O)n2[nH]c(-c3ccc(Br)cc3)cc2n1,48*,4,-8,61,4,·
CO[C@H](CN(C)C(=O)Nc1ccc(C(F)(F)F)cc1)[C@@H](C)CN(Cc1ccccc1Cl)[C@H](C)CO,0,·,·,·,·,·
O=C(NCCc1ccccc1)c1ccc(-c2cccnc2)c2ccoc12,44*,-6,-12,·,·,18
O=C(O)c1ccc(COc2ccc(/C=N/NC(=O)c3cccs3)cc2)cc1,1,2,0,-1,8,13
Cn1ccc(C(=O)NC(=S)Nc2ccc([N+](=O)[O-])cc2O)n1,69*,0,-2,69,-7,27
Fc1ccccc1Nc1nc2ccccc2o1,-4,-14,1,100*,-14,0
CCOC(=O)C1=C(Nc2ccc(OC)cc2)OCC1=O,·,0,1,·,-14,36*
O=C(Nc1nnc(-c2ccco2)s1)C1CCCCC1,77*,-3,1,72,-2,·
O=C(CN1CCOCC1)N1CC[C@H]2[C@H](CO)Nc3ccc(Br)cc3[C@H]21,-3,·,·,·,·,·
COc1ccc(OC)c(NC(=O)NCCc2cccc(Cl)c2)c1,·,-1,6,-4,-3,60*
COCCN(C(=O)CNC(=O)c1ccco1)C(C(=O)NC1CCCC1)c1cccc(OC)c1 (stereo not given),-3,-1,52*,4,5,0
C[C@@H]1CCCCO[C@H](CN(C)C(=O)Cc2ccccc2)[C@H](C)CN([C@H](C)CO)C(=O)c2cc(NC(=O)c3ccncc3)ccc2O1,-5,·,·,·,·,·
CCCC1c2ccc(C)n2CCN1C(=O)Nc1ccccc1Cl (stereo not given),63*,0,-2,48,-13,·
O=C(N/N=C/C(Br)=C/c1ccccc1)C(O)c1ccccc1 (stereo not given),·,1,-3,·,9,11
Cn1cc(/C=C/C(=O)c2ccccc2)c2ccccc21,-39,-19,-10,9,-7,14
CCN1[C@@H]2c3ccc(-c4cccc(F)c4)c(=O)n3C[C@@H]2[C@@H](CO)[C@@H]1C(=O)N1CCCCC1,0,·,·,·,·,·
C[C@@H]1CN([C@@H](C)CO)C(=O)c2cc(NC(=O)CCC(F)(F)F)ccc2O[C@@H](C)CCCCO[C@H]1CN(C)Cc1ccc(C(=O)O)cc1,-2,·,·,·,·,·
Cc1cc(C(=O)CSc2n[nH]c(N)n2)c(C)n1-c1cccc(F)c1,32,-3,-16,30,-5,-2
COc1ccc(/C=N/NC(=O)c2cccc(NC(=O)c3ccccc3Cl)c2)cc1OC,·,1,4,3,-4,-1
SMILES,esBAF inh,N-glyco inh,Vif inh,MITF act,PvdQ inh,Wnt act
O=C(Nc1ccc2c(c1)[C@@H]1C[C@H](CC(=O)N3CCCCC3)O[C@H](CO)[C@@H]1O2)NC1CCCC1,-5,·,·,·,·,·
COc1ccc(Nc2ncnc3c2oc2ccccc23)cc1,-13,0,-5,69,-11,·
O=S(=O)(/N=C(/Nc1nccs1)c1ccc(F)cc1)c1ccccc1,-7,-1,-6,1,12,-8
CC(C)c1ccc2c(c1)C1(NN=C(c3ccccc3)S1)C(=O)N2 (stereo not given),87*,2,-2,-43,0,12
Cc1ccc(C(=O)CNc2ccccc2)cc1,62*,-1,7,62,2,6
C[C@H]1CN([C@@H](C)CO)C(=O)Cc2cc(NC(=O)Cc3cn(C)c4ccccc34)ccc2O[C@@H]1CN(C)Cc1ccncc1,5,·,·,·,·,·
Cc1ccc(Nc2nc(C(=O)N3CCC(C(=O)N4CCN(C)CC4)CC3)cs2)cc1,8,-2,0,15,4,3
C[C@@H]1CN([C@@H](C)CO)C(=O)c2cc(NC(=O)CCC(F)(F)F)ccc2O[C@@H](C)CCCCO[C@H]1CN(C)CC1CCCCC1,-4,·,·,·,·,·
